Holding throughout (experiment): NCI-60 one-dose screen, 48 h (100 = growth as untreated, 0 = no growth, -100 = all killed)
Common to all, as to details: 10 µM unless noted

Assay [1] relates to T-47D breast.
The subject of assay [2] is BT-549 breast.
The test system of assay [3] is MDA-MB-435 melanoma.
The subject of assay [4] is SW-620 colon.
Assay [5] has as its system MCF7 breast.
Assay [6] concerns HCT-116 colon.
Assay [7] concerns HCC-2998 colon.
Assay [8] has as its system KM12 colon.

The structures appear in SMILES notation. This is part of a sample that, as a whole, favours compounds with a hit. Of some 83,000 tested, about 20% had one in any assay.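 Plates (96-well) were seeded with cells, treated with compound at one concentration, and incubated for 48 hours before percent growth was determined.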 Values without a mark were called inactive. Activity calls are given as the source filed them. The calls were made as follows: active = growth percent below 10; inactive = the rest.

This passage reports growth results from PubChem BioAssay (NCI).

As for `O=C(N/N=C/c1ccccc1O)c1ccccc1Nc1ccnc(C(F)(F)F)c1`, the growth is 19.4% in assay [1]; 30.1% in assay [2]; 32.4% in assay [3]; 35% in assay [4]; 8.24% (active) in assay [5]; 14.4% in assay [6]. Further, the growth in assay [7] was 46%; in assay [8], 32.4%.
As to `Cn1cc(-c2nonc2-c2c[nH]c3ccc(F)cc23)c2cccnc21`, the growth in assay [1] was 16.2%; in assay [2], 93.1%; in assay [3], 62.3%; in assay [4] it was 97.3%; in assay [5] it was 23.5%; in assay [6], 90.9%. The growth in assay [7] is 91.8%; in assay [8], 67.4%.
For `C=CC(=O)Nc1cccc(-c2nc(SC)nc(NCc3ccccc3)c2C#N)c1`, the growth in assay [1] was 28.5%; in assay [2], 44.3%; in assay [3], 62%; in assay [4] it was 89%; in assay [5], 47.2%; in assay [6], 55.1%. In addition, the growth in assay [7] is 84.7%; in assay [8] it was 89.2%.
Turning to `O=C(/C=C/c1cccc(Cl)c1)c1ccc(O)c(CN2CCN(c3cc4c(cc3F)c(=O)c(C(=O)O)cn4C3CC3)CC2)c1`, the growth in assay [1] is 44.9%; in assay [2], 34%; in assay [3], 44.7%; in assay [4], 21.4%; in assay [5], 28.3%; in assay [6] it was 6.6% (active). The growth in assay [7] is 61.3%; in assay [8] it was 51.2%.
Take `CCOC(=O)c1c(C(=O)OCC)c2cc(-c3ccn4c(C(=O)c5ccccc5)c(C(=O)OCC)c(C(=O)OCC)c4c3)ccn2c1C(=O)c1ccccc1`: the growth in assay [1] was 82.5%; in assay [2], 93.4%; in assay [3], 99.9%; in assay [4], 105%; in assay [5], 92.9%; in assay [6], 103%. The growth in assay [7] is 95.2%; in assay [8] it was 87.7%.
On to `COc1cccc(-c2nn(C(C)(C)C)cc2-c2ccnc(NCCCNS(=O)(=O)c3ccc(C)cc3)c2)c1`, for which the growth in assay [1] was 98.1%; in assay [2], 101%; in assay [3] it was 104%; in assay [4] it was 103%; in assay [5], 102%; in assay [6], 96.7%. Further, the growth in assay [7] was 113%; in assay [8] it was 101%.
In the case of `Cc1ccc(C2Oc3ccccc3C3CC(c4cccs4)=NN32)cc1` (configuration not stated), the growth in assay [1] was 94.7%; in assay [2], 86.6%; in assay [3], 103%; in assay [4], 102%; in assay [5], 80.4%; in assay [6], 99.9%. Also, the growth in assay [7] is 98.7%; in assay [8], 94.3%.
On to `COc1ccc(O)c(N=Nc2nccs2)c1`, for which the growth is 37% in assay [1]; 95.6% in assay [2]; 104% in assay [3]; 62.3% in assay [4]; 64.3% in assay [5]; 65.5% in assay [6]. Moreover, the growth was 89.4% in assay [7] and 73.3% in assay [8].
For `CCCCC(=O)OCC1OC(n2cnc3c(=S)nc[nH]c32)C(OC(=O)CCCC)C1OC(=O)CCCC` (configuration not stated), the growth in assay [1] is 36.1%; in assay [2], 43.9%; in assay [3] it was 29.4%; in assay [4], 23.5%; in assay [5] it was 20.2%; in assay [6] it was 27.3%. In addition, the growth in assay [7] was -0.586% (active); in assay [8], 36.1%.
`O=C(N=Nc1c(O)[nH]c2ccc(Br)cc12)c1cc(-c2ccccc2)on1`: the growth in assay [1] is 101%; in assay [2], 104%; in assay [3], 95.8%; in assay [4], 103%; in assay [5], 93.2%; in assay [6] it was 106%. For the same compound, the growth in assay [7] is 103%; in assay [8], 100%.
Consider `COc1cc2c(cc1-c1c(C)noc1C)ncc1nc(C3CCOCC3)n([C@H](C)COC(F)F)c12`, for which the growth in assay [1] was 46%; in assay [2], 68.8%; in assay [3], 40.6%; in assay [4], 59%; in assay [5] it was 19.2%; in assay [6], 40.4%. Further, the values for the growth in assay [7] and in assay [8] were 47.7% and 47%, respectively.
On to `Cc1nn(-c2cc(=O)[nH]c3ccc(Cl)cc23)c(N)c1C#N`, for which the growth in assay [1] is 97.1%; in assay [2], 111%; in assay [3], 103%; in assay [4] it was 98.7%; in assay [5], 92.3%; in assay [6] it was 101%. Also, the growth in assay [7] was 102%; in assay [8] it was 104%.
Regarding `O=S(=O)(Nc1ccc(I)cc1F)c1ccc(-c2cnc(C3CC3)o2)cc1`, the growth in assay [1] was 52%; in assay [2], 45.7%; in assay [3], 2.11% (active); in assay [4] it was 27.2%; in assay [5] it was 27.9%; in assay [6], 40.8%. The growth in assay [7] is 76.9%; in assay [8], 52.9%.
`COc1cc2c(cc1OC)C(Sc1ccc(SC)cc1)c1c(nc(N)c(C#N)c1N)O2` (configuration not stated): the growth in assay [1] is -47.1% (active); in assay [2], -73.9% (active); in assay [3], -90.8% (active); in assay [4], -68.9% (active); in assay [5] it was -51.2% (active); in assay [6] it was -86.8% (active). Besides, the growth in assay [7] was -84.9% (active); in assay [8] it was -72% (active).
Turning to `CN1CCN(CCCOc2cccc3nc(Nc4ccc(Cl)c(F)c4)ccc23)CC1`, the growth in assay [1] is 38.5%; in assay [2], 80%; in assay [3], 25.3%; in assay [4], -34.1% (active); in assay [5], -43.1% (active); in assay [6] it was 31.6%. Moreover, the growth in assay [7] was 55.2%; in assay [8], -34.7% (active).
Consider `O=C1c2ccccc2C(=O)c2c1ccc1[nH]c(-c3cccs3)nc21`, for which the growth in assay [1] was 56.1%; in assay [2], 65.5%; in assay [3], 101%; in assay [4] it was 90.7%; in assay [5], 66.4%; in assay [6], 70.5%. The values for the growth in assay [7] and in assay [8] were 99.3% and 70.5%, respectively.
As for `Cc1ccc(NC(=O)/C=C/c2ccccc2)c(C(N)=O)c1`, the growth is 27.6% in assay [1]; 94% in assay [2]; -45.5% (active) in assay [3]; 22.7% in assay [4]; 15.7% in assay [5]; 34.4% in assay [6]. Further, the growth in assay [7] was 80.8%; in assay [8], 14.4%.
`Nc1n[nH]c2cc(F)c([C@@H]3Nc4ccc5[nH]ncc5c4[C@H]4C5CCC(C5)[C@@H]34)cc12` (some centres not stated): the growth in assay [1] is 97.6%; in assay [2], -7.74% (active); in assay [3] it was -15.3% (active); in assay [4] it was 21.7%; in assay [5], 16.3%; in assay [6], -29.3% (active). Besides, the growth was 15.9% in assay [7] and 1.62% (active) in assay [8].
Turning to `COc1cc(-c2nn(-c3ccc(C)cc3)cc2C(=O)O)ccc1O`, the growth was 89.5% in assay [1]; 103% in assay [2]; 87.3% in assay [3]; 103% in assay [4]; 93.4% in assay [5]; 99.7% in assay [6]. Also, the figures for the growth in assay [7] and in assay [8] were 92.5% and 64.7%, respectively.
With `Cc1cc2c3ccccc3ccc2[n+]2ccccc12`, the growth was 4.64% (active) in assay [1]; -2.46% (active) in assay [2]; 76.5% in assay [3]; 33% in assay [4]; 27.2% in assay [5]; 43.5% in assay [6]. Moreover, the results for the growth in assay [7] and in assay [8] were 47% and 25.9%, respectively.
`COc1ccc(/C=C/C(=O)c2ccc(O)c(CN3CCN(c4cc5c(cc4F)c(=O)c(C(=O)O)cn5C4CC4)CC3)c2)cc1`: the growth was 37.6% in assay [1]; 17.7% in assay [2]; 28.3% in assay [3]; 17.5% in assay [4]; 8.68% (active) in assay [5]; 9.41% (active) in assay [6]. The growth in assay [7] is 43.5%; in assay [8], 24.8%.
`CC(C)(O)c1cn(CCCCN2C(=O)C(=O)c3ccccc32)nn1`: the growth is 99.5% in assay [1]; 110% in assay [2]; 101% in assay [3]; 99.6% in assay [4]; 93.9% in assay [5]; 101% in assay [6]. The growth in assay [7] is 103%; in assay [8], 101%.
Regarding `COc1cccc(NC(=O)c2sc3nc(C)c(C(C)=O)cc3c2N)c1`, the growth in assay [1] is 54%; in assay [2], 53.7%; in assay [3] it was -41.1% (active); in assay [4], 39.3%; in assay [5], 30.1%; in assay [6] it was 37.8%. The growth in assay [7] is 54.5%; in assay [8], 37.8%.
For `CC[N+](CC)=c1sc2c(s1)C(c1ccc(Cl)cc1)Oc1ccc(Cl)cc1-2` (configuration not stated), the growth in assay [1] is -2.38% (active); in assay [2], 4.07% (active); in assay [3], 2.5% (active); in assay [4], 2.29% (active); in assay [5], 4.58% (active); in assay [6] it was 6.48% (active). The figures for the growth in assay [7] and in assay [8] were -15.1% (active) and -28.8% (active), respectively.
With `C(=N/Nc1ncc(-c2cc3cc(-c4ccccc4)ccc3o2)s1)/c1cccs1`, the growth in assay [1] was 100%; in assay [2], 110%; in assay [3], 95.9%; in assay [4] it was 99.7%; in assay [5], 89.7%; in assay [6] it was 91.5%. Moreover, the growth in assay [7] is 100%; in assay [8] it was 97%.
Consider `c1csc(C2=NN3C(C2)c2ccccc2OC3c2ccncc2)c1` (configuration not stated), for which the growth in assay [1] was 93.2%; in assay [2], 92.4%; in assay [3] it was 99.6%; in assay [4], 103%; in assay [5], 77.3%; in assay [6], 102%. The growth was 96.3% in assay [7] and 92.2% in assay [8].
Turning to `Cc1cc(N2CCSCC2)nc(NC2CCCC(Nc3ccnc4cc(Cl)ccc34)C2)n1` (configuration not stated), the growth in assay [1] was -37.2% (active); in assay [2], -60.2% (active); in assay [3], -88.5% (active); in assay [4], -60.8% (active); in assay [5] it was -36.3% (active); in assay [6], -65.6% (active). For the same compound, the growth is -58.3% (active) in assay [7] and 8.04% (active) in assay [8].
Regarding `FC(F)(F)c1ccc(-c2cn3nc(-c4c[nH]c5ccc(Br)cc45)sc3n2)cc1`, the growth in assay [1] is 67.6%; in assay [2], 105%; in assay [3] it was 100%; in assay [4] it was 97.3%; in assay [5] it was 74.9%; in assay [6], 93.1%. In addition, the values for the growth in assay [7] and in assay [8] were 95.6% and 87.3%, respectively.
For the compound `COc1ccc(-c2cc(NC(=O)Nc3ccc4ncsc4c3)no2)cc1`, the growth is 86.6% in assay [1]; 106% in assay [2]; 105% in assay [3]; 105% in assay [4]; 84.6% in assay [5]; 102% in assay [6]. Also, the growth is 103% in assay [7] and 100% in assay [8].
